# Compound activity: PubChem, National Center for Advancing Translational Sciences (NCATS)
# Sfp inh: Sfp phosphopantetheinyl transferase inhibition; Biochemical Sfp PPTase activity, qHTS; Potency, µM, actives largely listed as inhibitors; 3.5% of 310,000 active; AID 1490;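 also: the enzyme is Sfp with the accession as filed and its product quenches rhodamine fluorescence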
#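 Compounds were incubated with enzyme (final 15 nM) for 15 min at room temperature before substrate addition started the reaction. Fluorescence at 525 nm excitation, 598 nm emission was recorded immediately and after 30 minutes.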
# G9a block: inhibitors of human histone lysine methyltransferase G9a; Q96KQ7; G9a H3K9 monomethylation, AlphaScreen, 2 h; Potency, µM (series often up to 102 µM), usual class: inhibitors; 8.8% of 350,000 active; AID 504332; also: nearly all actives have a fitted effect of over 75% in size
#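 AlphaScreen read-out: biotin-H3K9 peptide (500 nM) methylation by 20 nM enzyme with 20 uM SAM, 2 h at room temperature after 15 min compound preincubation; anti-monomethyl H3K9 antibody plus donor/acceptor beads, 10 min dark.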
# JMJD2A Tudor: inhibitors of human JMJD2A Tudor domain. O75164. AlphaScreen JMJD2A-Tudor / H3K4me3 peptide binding. Potency, µM (series often up to 114 µM), hits mostly inhibitors. 4.4% of 390,000 active. AID 504339; also: nearly all actives have a fitted effect of over 50% in size
# HP1b chromo inh: blocks HP1-beta chromodomain binding to methylated histone tails | P83916 | AlphaScreen HP1-beta / biotin-H3K9me3 peptide binding | Potency, µM (doses to about 114 µM), hits mostly inhibitors | 0.56% of 390,000 active; also: nearly all actives have a fitted effect of over 70% in size
#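 Compound inhibition of the preformed complex between 50 nM HP1-beta and 50 nM biotinylated H3K9me3 peptide was read by AlphaScreen. Buffer was PBS pH 7.4 with 0.01% Tween-20. Incubations ran 30 min at room temperature, with 10 ug/mL donor/acceptor beads.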
# L3MBTL1 block: inhibitors of human L3MBTL1; Q9Y468; AlphaScreen L3MBTL1–H3K9me1 peptide binding; Potency, µM (doses to about 57.1 µM), usual class: inhibitors; 0.66% of 230,000 active; AID 485360; also: nearly all actives have a fitted effect of over 60% in size
#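 Displacement of a biotinylated histone H3(1-15) peptide monomethylated at Lys9 (75 nM) from L3MBTL1 (50 nM) was measured by AlphaScreen after a 30 min room-temperature compound incubation; cefsulodin titration served as intraplate control.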
# BAZ2B inh: blocks human BAZ2B; Q9UIF8; AlphaScreen BAZ2B-H3K14Ac peptide displacement; Potency, µM (highest dose often 114 µM), actives largely listed as inhibitors; 4.4% of 360,000 active; AID 504333; also: nearly all actives have a fitted effect of over 60% in size
# Target sequence (Q9UIF8 whole entry, looked up): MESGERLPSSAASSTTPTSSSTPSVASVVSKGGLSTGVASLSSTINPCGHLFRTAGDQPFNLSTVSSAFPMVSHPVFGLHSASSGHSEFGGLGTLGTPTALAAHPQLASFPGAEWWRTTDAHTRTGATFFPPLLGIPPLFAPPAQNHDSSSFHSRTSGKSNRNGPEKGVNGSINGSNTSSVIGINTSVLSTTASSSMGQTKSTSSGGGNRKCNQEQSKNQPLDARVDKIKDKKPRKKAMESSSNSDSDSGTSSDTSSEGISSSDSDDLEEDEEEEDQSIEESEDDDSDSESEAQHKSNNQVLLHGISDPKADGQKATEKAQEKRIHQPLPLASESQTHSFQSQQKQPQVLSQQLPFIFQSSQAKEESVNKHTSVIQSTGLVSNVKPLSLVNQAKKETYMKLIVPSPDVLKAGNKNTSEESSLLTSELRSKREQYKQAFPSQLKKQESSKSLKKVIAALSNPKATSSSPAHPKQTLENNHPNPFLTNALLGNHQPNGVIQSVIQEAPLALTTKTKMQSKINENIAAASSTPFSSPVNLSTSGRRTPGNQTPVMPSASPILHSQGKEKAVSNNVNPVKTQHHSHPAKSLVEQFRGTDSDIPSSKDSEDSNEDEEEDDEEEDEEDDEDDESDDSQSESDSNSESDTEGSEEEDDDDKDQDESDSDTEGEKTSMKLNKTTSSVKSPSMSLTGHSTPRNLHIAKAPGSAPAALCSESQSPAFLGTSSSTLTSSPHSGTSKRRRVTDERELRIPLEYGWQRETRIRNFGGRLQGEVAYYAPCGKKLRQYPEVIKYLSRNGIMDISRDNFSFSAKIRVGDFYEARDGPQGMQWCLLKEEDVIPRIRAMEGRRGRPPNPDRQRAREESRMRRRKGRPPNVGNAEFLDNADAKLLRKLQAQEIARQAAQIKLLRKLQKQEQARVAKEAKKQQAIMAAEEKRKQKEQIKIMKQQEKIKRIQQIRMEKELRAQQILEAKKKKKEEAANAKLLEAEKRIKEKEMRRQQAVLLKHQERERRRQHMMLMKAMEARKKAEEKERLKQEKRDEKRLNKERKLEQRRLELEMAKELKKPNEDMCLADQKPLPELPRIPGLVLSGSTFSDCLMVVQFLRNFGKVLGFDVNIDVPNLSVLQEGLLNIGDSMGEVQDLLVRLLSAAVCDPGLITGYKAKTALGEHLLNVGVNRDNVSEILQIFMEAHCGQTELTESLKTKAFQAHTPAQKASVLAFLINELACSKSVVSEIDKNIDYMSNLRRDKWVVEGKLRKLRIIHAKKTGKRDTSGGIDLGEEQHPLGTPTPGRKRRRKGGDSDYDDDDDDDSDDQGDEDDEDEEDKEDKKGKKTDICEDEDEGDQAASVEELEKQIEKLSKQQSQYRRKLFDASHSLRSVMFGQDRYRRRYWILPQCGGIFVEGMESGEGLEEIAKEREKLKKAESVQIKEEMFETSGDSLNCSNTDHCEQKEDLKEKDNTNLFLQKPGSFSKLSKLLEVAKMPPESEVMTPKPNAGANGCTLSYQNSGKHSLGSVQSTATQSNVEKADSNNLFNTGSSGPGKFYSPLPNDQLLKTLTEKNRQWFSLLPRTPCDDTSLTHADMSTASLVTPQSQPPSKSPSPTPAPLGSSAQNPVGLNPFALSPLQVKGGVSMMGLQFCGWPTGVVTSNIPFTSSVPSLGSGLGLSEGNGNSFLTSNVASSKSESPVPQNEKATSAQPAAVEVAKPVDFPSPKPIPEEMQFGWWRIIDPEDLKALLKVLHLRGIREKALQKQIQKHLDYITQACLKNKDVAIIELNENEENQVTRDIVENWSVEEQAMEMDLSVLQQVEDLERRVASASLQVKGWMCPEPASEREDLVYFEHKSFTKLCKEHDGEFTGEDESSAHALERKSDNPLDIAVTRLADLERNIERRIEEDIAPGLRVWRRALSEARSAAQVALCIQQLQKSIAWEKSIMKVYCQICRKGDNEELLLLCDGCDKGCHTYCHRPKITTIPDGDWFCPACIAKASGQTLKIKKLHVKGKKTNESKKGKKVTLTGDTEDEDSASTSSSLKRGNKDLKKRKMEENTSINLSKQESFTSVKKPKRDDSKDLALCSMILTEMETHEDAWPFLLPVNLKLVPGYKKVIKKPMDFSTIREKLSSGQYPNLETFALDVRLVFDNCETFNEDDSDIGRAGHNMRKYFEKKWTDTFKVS
#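 AlphaScreen displacement: compounds (up to 110uM) incubated 30 min at room temperature with a preformed 50 nM BAZ2B/50 nM biotinylated H3K14Ac peptide complex in PBS pH 7.4 with Tween-20. Donor and acceptor beads at 10 ug/mL final added, 20 min light-protected before reading.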
# Numbers stand for hits; n = inactive; u = inconclusive; x = not tested or not shown; ! = a repeat was not active; [ ] = dose if it differs, or a comment. The list is not random: actives were taken first. Their share in the collection is about 12%. Calls follow the shape of the dose curve; as a rule, active = well fitted curve in the direction sought with a large enough effect; inconclusive = small, poorly fitted or top-dose-only effect, or another doubt; inactive = no such curve, though single readings can be large; an effect the other way counts as inactive or inconclusive.
SMILES,Sfp inh,G9a block,JMJD2A Tudor,HP1b chromo inh,L3MBTL1 block,BAZ2B inh
CCc1cc(=O)oc2cc(C)c(CN3CCCCC3)c(O)c12,n,n,56.2µM,n,12.6µM,20µM
COc1ccccc1COCC(O)CNCCc1ccc(C(F)(F)F)cc1 (stereo unspecified),u,4µM,79µM,n,x,25µM
Fc1ccc(NC(=S)NN=C2CCCCCC2)cc1,n,35µM,56µM,n,n,u
COc1cccc(Cc2n[nH]c(=S)n2Cc2ccco2)c1,n,7.94µM,14.1µM,n,n,n
COc1cccc(/C=N/NC(=O)CNC(=O)C(c2ccccc2)c2ccccc2)c1O,n,n,n,n,x,n
COc1cc(/C=C/C(=O)O)cc(S(=O)(=O)Nc2ccc3nc(C)sc3c2)c1OC,39.8µM,n[12.7 µM],n,n,x,n
CN1CCc2c(sc3nc(NN)n(-c4ccc(Cl)cc4)c(=O)c23)C1,n,45µM,u,n,x,u
COc1ccccc1C(=O)CN1C(=O)NC2(CCc3ccccc32)C1=O (stereo unspecified),x,50µM,n,n,n,n
COc1cc(/C=C(\C#N)C(=O)Nc2cccc(C(=O)O)c2)ccc1OCc1ccc(C)cc1,n,u,u,n,x,n
COc1ccc(N2C(=O)CC(Sc3n[nH]c(-c4ccccc4)n3)C2=O)cc1 (stereo unspecified),35µM,x,5µM,u,n,n
CC1=NOC(=O)/C1=C/c1ccc(-c2ccc(Cl)cc2)o1,32µM,4.5µM,x,x,x,u
CC(=O)Nc1cccc(NC(=O)c2cc3c(=O)n4cccc(C)c4nc3n2C)c1,x,n,n,n,x,n
COc1ccc(/C=C/C=N/NC(=O)COc2ccc(OC)cc2)cc1,n,n,n,n,n,n
CCC(CC)C(=O)Nc1cc(-c2cccc(C)c2)nn1-c1ccccc1,x,n,n,n,x,n
Cc1cc(OCCN2CCOCC2)ccc1[N+](=O)[O-],u,7.9µM,0.71µM,u,n,50µM
O=C(NCC(c1cccnc1)N1CCc2ccccc2C1)c1ccc(F)c(F)c1 (stereo unspecified),x,u,n,n,x,n
CN1CCc2nc(SCC(=O)Nc3ccc(F)cc3)c(C#N)cc2C1,n,6.3µM,x,x,n,n
CC1Cc2cc(/C(O)=C3/C(=O)C(=O)N(CCCn4ccnc4)C3c3cccnc3)ccc2O1 (stereo unspecified),n,50µM,14µM,n,n,u
Nc1ccccc1-c1nnc(-c2ccccc2N)n1N,n,n,n,n,n[11.4 µM],u
N#Cc1c(/N=C/c2ccc(-c3ccccc3C(=O)O)o2)sc2c1CCCC2,n,32µM,79µM,n,x,45µM
O=C(CCS(=O)(=O)c1ccc(Br)cc1)Nc1ccc(Br)cc1F,n,u,n,n,u,50.1µM
Clc1ccc(N=c2ssnc2Cl)cc1,4µM,1.6µM,50µM,u,n,40µM
COc1ccc(C2=CSC3=NCCN23)cc1F,n,28µM,n,n,n,n
COc1ccccc1-n1c(SCC(=O)N(C)C)nnc1-c1ccco1,x,x,n,n,x,x
CC(Oc1ccccc1)C(=O)Nc1nnc(S(=O)(=O)N2CCCCCC2)s1 (stereo unspecified),n,2.82µM!,8.91µM!,n,n,1.78µM!
SMILES,Sfp inh,G9a block,JMJD2A Tudor,HP1b chromo inh,L3MBTL1 block,BAZ2B inh
CCCOc1cccc(C2/C(=C(/O)c3ccc(OC)cc3)C(=O)C(=O)N2CCN(C)C)c1 (stereo unspecified),n,50.1µM,n,n,n,n
CC(C)(C)c1nnc(NC(=O)CCS(=O)(=O)c2ccccc2)s1,n,28µM,n,n,x,n
CCOc1ccc(S(=O)(=O)N2CCC(C(=O)N3CCN(c4ccccc4F)CC3)CC2)cc1C,n,x,n,n,x,n
CC(C)=CCCC1(C)C=Cc2c(c(C)cc3c2[nH]c2cc(O)ccc23)O1 (stereo unspecified),n,u,44.7µM,n,x,44.7µM
Cc1nnc2n(c1=O)N=C(c1ccc(Cl)cc1)CS2,u,71µM,n,n,n,n
C#CCOCCOCCOCCNc1nc(N2CCN(C(=O)C([C@@H](C)O)n3cc([C@@H](N)CCCCN)nn3)CC2)nc(N2CCN(C(=O)[C@H](CO)n3cc([C@@H](N)C(C)C)nn3)CC2)n1 (stereo partly specified),x,x,79.4µM,n,n,x
Cc1ccc(C)c(-n2cc[nH]c2=S)c1,u,2µM,40µM,n,n,n
C(=C1c2ccccc2-c2ccccc21)c1ccccn1,x,x,n,n,x,x
COC(=O)C1=C(C(=O)OC)[C@@H]2N(C)c3ccccc3[C@@]23C[C@@H](C(=O)OC)N(S(=O)(=O)c2c(C)noc2C)C3=N1,n,x,x,x,x,x
O=S(=O)(Nc1cc(S(=O)(=O)N2CCCC2)ccc1O)c1ccc(Cl)s1,x,56µM,n,n,n,n
Cc1ccc2c(CN3CCN(Cc4ccccc4Cl)CC3)cc(=O)oc2c1,x,u,n,n,x,n
CCn1c2ccccc2c2cc(CN3CCN(Cc4ccccc4C)CC3)ccc21,x,1.8µM,5.6µM,u,x,56µM
CCN1C(=NCCOC)N[C@@H](c2cccc(C(F)(F)F)c2)C(C(=O)OC)=C1C,n,x,16µM,n,n,u
COc1ccc(CC(=O)NCc2n[nH]c(=S)n2-c2cccc(C)c2)cc1,n,11µM,7.9µM,n,x,n
C/C(=N\Nc1ccc([N+](=O)[O-])cc1[N+](=O)[O-])c1ccc(-n2nncc2C(C)(C)C)cc1,n,7.1µM,u,u,n,u
CC1(c2cccc(Br)c2)NC(=O)N(CC(=O)Nc2ccc(S(N)(=O)=O)cc2)C1=O (stereo unspecified),n,n,n,n,x,n
COc1ccccc1CN1C[C@@H]2C[C@@H](c3cccc(C)n3)N3CCC[C@@]23C1=O,n,x,n,n,n,n
CO[C@@H]1COC(=O)[C@H](COCc2ccccc2)NC(=O)C/C=C\[C@@H](C)[C@H](OC)COC(=O)[C@H](COCc2ccccc2)NC(=O)C/C=C\[C@H]1C,n,x,x,x,x,x
S=c1nc[nH]c2c1ncn2C1CCCO1 (stereo unspecified),4µM,10µM,2µM,n,n,u
COc1cccc(NC(=O)Nc2nccc(C)n2)c1,n,n,n,n,n,n
CCc1ccc2[nH]c(=O)c(CN(CCCN3CCOCC3)C(=O)Nc3ccc(Cl)cc3)cc2c1,n,n,n,n,n,n
Cc1cc(NC(=O)Cn2c(=O)n(Cc3ccccc3)c(=O)c3ccccc32)no1,25µM,n[2.33 µM],n,n,n,n
CN(C)CC[C@@](O)(c1ccccc1)c1ccccc1Cl,n,n[12.7 µM],x,x,x,x
C/C=C(\C)CN1CCN(c2cccc(C)c2C)CC1,n,n,n,n,n,n
COc1cccc(-c2sc3ccc(OC)cc3c2-c2ccc(O)cc2)c1,x,n[0.501 µM],n,n,n,n
C/C(CCC(=O)OC[C@H]1O[C@H](C#Cc2ccccc2)C=C[C@@H]1Oc1ccc(C)cc1)=N\O[C@@H](C)CN1CCCCc2nc(C)c(C)cc21,n,35µM,x,x,n,n
COc1ccc2c(C)cc(SCC(=O)c3ccc4c(c3)OCO4)nc2c1,n,n,n,n,n,n
Cc1ccc(-c2cnn(-c3ccccc3)c2N)cc1,n,n,n,n,x,n
